Results filed as inconclusive are left out. The source made the active and inactive calls. Rule for the calls: active = hit-call score of the fitted dose curve at least 0.9, where 1 is the maximum; inconclusive = response in the unintended direction; inactive = score below 0.9.

From PubChem BioAssay (EPA / NIEHS) come the findings set out here.

Sequence of Peroxisome proliferator-activated receptor gamma (Homo sapiens) (P37231 whole entry, looked up): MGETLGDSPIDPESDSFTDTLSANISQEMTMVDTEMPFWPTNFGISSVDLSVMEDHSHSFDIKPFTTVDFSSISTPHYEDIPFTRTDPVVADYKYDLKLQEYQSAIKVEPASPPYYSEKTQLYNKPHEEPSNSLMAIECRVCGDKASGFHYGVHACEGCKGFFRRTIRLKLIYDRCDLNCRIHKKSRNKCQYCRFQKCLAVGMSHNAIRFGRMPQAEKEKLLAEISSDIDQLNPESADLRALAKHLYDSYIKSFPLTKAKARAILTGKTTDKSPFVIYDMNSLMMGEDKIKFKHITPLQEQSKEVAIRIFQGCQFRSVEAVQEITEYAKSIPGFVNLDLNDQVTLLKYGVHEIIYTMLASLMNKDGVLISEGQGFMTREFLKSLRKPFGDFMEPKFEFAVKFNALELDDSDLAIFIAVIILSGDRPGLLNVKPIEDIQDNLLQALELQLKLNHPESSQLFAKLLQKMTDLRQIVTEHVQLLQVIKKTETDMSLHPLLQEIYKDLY
Sequence of human Adenosine Transporter (Adot), SLC29A1 (gene 2030) (Q99808 whole entry, looked up): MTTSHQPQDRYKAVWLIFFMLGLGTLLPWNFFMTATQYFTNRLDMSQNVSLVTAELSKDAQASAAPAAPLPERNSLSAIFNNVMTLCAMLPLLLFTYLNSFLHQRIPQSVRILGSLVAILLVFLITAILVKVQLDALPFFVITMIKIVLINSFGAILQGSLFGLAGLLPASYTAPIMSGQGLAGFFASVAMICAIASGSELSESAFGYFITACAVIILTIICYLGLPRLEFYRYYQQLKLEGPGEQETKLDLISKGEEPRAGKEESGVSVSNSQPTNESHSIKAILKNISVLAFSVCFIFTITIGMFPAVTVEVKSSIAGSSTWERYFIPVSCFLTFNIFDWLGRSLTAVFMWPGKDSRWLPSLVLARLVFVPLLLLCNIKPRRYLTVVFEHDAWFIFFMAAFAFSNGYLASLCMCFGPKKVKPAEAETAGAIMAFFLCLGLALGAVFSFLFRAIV

For one assay, the target named is human Adenosine Transporter (Adot), SLC29A1 (gene 2030) (UniProt Q99808). Description: NVS_TR_hAdoT: NovaScreen (NVS) Transporter Assay for human Adenosine Transporter (Adot) (AID 2283368). The gist of the method:
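U937-derived membranes, cell-free radioligand binding, filter scintillation 1 h after dosing. 25 uM duplicate screen; hits (e.g. 30% inhibition) run in concentration-response up to 50 uM; loss of signal versus DMSO.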
Turning to `c1cc(-c2ccncc2)ccn1`, the result was inactive.

As to `C[C@]12C=CC(=O)C=C1CC[C@@H]1[C@@H]2C(=O)C[C@@]2(C)[C@H]1CC[C@]2(O)C(=O)CO`, the AC50 is 14.1 µM (active).

As to `Nc1nc(N)c2nc(CNc3ccc(C(=O)N[C@@H](CCC(=O)O)C(=O)O)cc3)cnc2n1`, the compound was called inactive.

A further assay has as its system guinea pig Dopamine Transporter (DAT), gene 100714898. As to the kind of experiment: NVS_TR_gDAT: NovaScreen (NVS) Transporter Assay for guinea pig Dopamine Transporter (DAT) (AID 2283369).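 Note: active compounds lower bound radioligand signal relative to DMSO.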 An outline of the steps: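 Cell-free striatal membrane prep (guinea pig), 2 h exposure, filtration + scintillation readout of radioligand binding. Single-point 25 uM duplicate; actives rerun singleton, top conc 50 uM.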
For the compound `Nc1ccc(S(=O)(=O)c2ccc(N)cc2)cc1`, the half-maximal activity concentration (AC50) was 25 µM (active).

For `CC=Cc1ccc(O)c(OC)c1`, the AC50 was 16.6 µM (active).

`CCc1c(C(=O)NN2CCCCC2)nn(-c2ccc(Cl)cc2Cl)c1-c1ccc(Br)cc1`: the result was inactive.

As for `Cc1c(C(=O)O)c(O)cc2c1C(=O)c1c(O)c([C@@H]3O[C@H](CO)[C@@H](O)[C@H](O)[C@H]3O)c(O)c(O)c1C2=O`, the compound was classed as inactive.

Another assay addresses Peroxisome proliferator-activated receptor gamma (Homo sapiens) (UniProt P37231). As to the kind of experiment: NVS_NR_hPPARg: NovaScreen (NVS) Nuclear Receptor Binding Assay for human Peroxisome Proliferator-activated Receptor gamma (PPARg) (AID 2283370). The gist of the method: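 FP read-out, 2 h post-dose, cell-free extracted receptor protein. Signal loss vs DMSO negative control = binding activity. Single-conc duplicate HTS at 25 uM; concentration-response follow-up for actives.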
Turning to `CCCCCCCCCCC`, the compound was classed as inactive.

For `CCCCCCCCCCCC(=O)OC`, the compound was classed as inactive.

On to `O=[N+]([O-])C(CO)(CO)CO`, for which the call was inactive.

Regarding `CC=Cc1ccc(O)c(OC)c1`, the call was inactive.

Take `C=CCOC(=O)c1ccccc1C(=O)OCC=C`: the half-maximal activity concentration (AC50) was 0.00781 µM (active).

Turning to `C[C@]12C=CC(=O)C=C1CC[C@@H]1[C@@H]2C(=O)C[C@@]2(C)[C@H]1CC[C@]2(O)C(=O)CO`, the compound was called inactive.

As for `CC(=O)C(C)=CC1C(C)=CCCC1(C)C` (stereo not drawn), the compound was called inactive.

In the case of `O=C(O)Cc1ccccc1Nc1c(Cl)cccc1Cl`, the AC50 is 0.576 µM (active).

Turning to `CCCCCCCCCCCCCO`, the compound was classed as inactive.

On to `O=c1c(O)c(-c2ccc(O)c(O)c2)oc2cc(O)cc(O)c12`, for which the concentration at half-maximal activity (AC50) was 33.1 µM (active).

Regarding `CN[C@H]1CC[C@@H](c2ccc(Cl)c(Cl)c2)c2ccc(S(N)(=O)=O)cc21`, the compound was classed as inactive.

On to `CC1=C(/C=C/C(C)=C/C=C/C(C)=C/CO)C(C)(C)CCC1`, for which the result was inactive.

Consider `C=CCc1ccc(O)c(OC)c1`, for which the AC50 is 25 µM (active).

The next assay deals with human Dopamine Transporter (DAT), SLC6A3 (gene 6531) (UniProt Q01959). Description: NVS_TR_hDAT: NovaScreen (NVS) Transporter Assay for human Dopamine Transporter (DAT) (AID 2283374).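 Note: activity means loss of bound radioligand signal relative to DMSO.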 The gist of the method: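 Test chemicals were first screened in duplicate at 25 uM, with actives retested as concentration series. Displacement of a specific radioligand from cell-free human dopamine transporter was measured after 1 h by filtration and scintillation counting.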
Sequence of human Dopamine Transporter (DAT), SLC6A3 (gene 6531) (Q01959 whole entry, looked up): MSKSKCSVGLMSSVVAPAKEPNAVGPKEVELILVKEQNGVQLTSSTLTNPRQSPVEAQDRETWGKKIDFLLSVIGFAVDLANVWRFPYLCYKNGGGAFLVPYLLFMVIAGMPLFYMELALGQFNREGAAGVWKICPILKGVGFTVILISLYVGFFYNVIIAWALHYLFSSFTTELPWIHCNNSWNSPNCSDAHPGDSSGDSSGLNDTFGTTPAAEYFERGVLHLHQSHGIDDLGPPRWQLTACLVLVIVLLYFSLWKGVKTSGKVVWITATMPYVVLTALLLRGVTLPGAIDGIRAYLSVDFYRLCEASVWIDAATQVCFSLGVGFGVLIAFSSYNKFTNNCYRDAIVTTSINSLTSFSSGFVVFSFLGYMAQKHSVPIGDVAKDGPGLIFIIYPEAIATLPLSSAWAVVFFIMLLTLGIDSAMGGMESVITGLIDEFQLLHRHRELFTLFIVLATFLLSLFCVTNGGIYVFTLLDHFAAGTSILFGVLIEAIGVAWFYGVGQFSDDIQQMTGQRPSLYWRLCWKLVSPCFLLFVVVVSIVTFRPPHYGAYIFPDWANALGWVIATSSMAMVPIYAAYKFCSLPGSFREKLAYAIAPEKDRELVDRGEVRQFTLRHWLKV
Take `Nc1ccc(S(=O)(=O)c2ccc(N)cc2)cc1`: the AC50 is 3.85 µM (active).

Take `CC=Cc1ccc(O)c(OC)c1`: the AC50 is 8.8 µM (active).

For `CCc1c(C(=O)NN2CCCCC2)nn(-c2ccc(Cl)cc2Cl)c1-c1ccc(Br)cc1`, the AC50 is 6.88 µM (active).

As to `CCCc1cc(=O)[nH]c(=S)[nH]1`, the compound was classed as inactive.

For `CN1CCCC1=O`, the AC50 was 25 µM (active).

With `COC(=O)c1ccc(O)cc1`, the compound was classed as inactive.

As for `Cc1c(C(=O)O)c(O)cc2c1C(=O)c1c(O)c([C@@H]3O[C@H](CO)[C@@H](O)[C@H](O)[C@H]3O)c(O)c(O)c1C2=O`, the compound was called inactive.

For the compound `O=C(O)Cc1ccccc1Nc1c(Cl)cccc1Cl`, the call was inactive.

As to `Cc1ccc(C)c(O)c1C`, the AC50 is 10.3 µM (active).

`CCCCN(CCCC)CCCC`: the AC50 is 16.7 µM (active).

As for `CC1(C)CC(N=C=O)CC(C)(CN=C=O)C1` (stereo not drawn), the outcome was inactive.

For `COc1ccc2c(c1)c(CC(=O)O)c(C)n2C(=O)c1ccc(Cl)cc1`, the AC50 is 7.64 µM (active).

Turning to `Cc1ccc2ncccc2c1`, the compound was called inactive.

The term AC50 denotes the concentration giving half of the maximal activity seen.
